From PubChem BioAssay AID624351 (Southern Research Specialized Biocontainment Screening …, 2012)
The campaign covered roughly 2,400 compounds. About 1,400 (58%) were called active.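 Rule for the calls: active = inhibition of 30% or more at any tested dose; inconclusive = primary hits over the limit that were never retested; inactive = the rest.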 So high a share suggests a set chosen from earlier hits. The list shows a part of the results.

Experiment: coupled detection enzyme interference, dose response, artefact control for MgcRacGAP inhibitor project, biochemical, coupled enzyme counter-screen (AID 624351);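 note: signal is the ADP detection kit reading of free GDP without any GAP enzyme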;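 for inhibition: 0% = median positive control wells and 100% = median negative control wells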
Conditions: ADP Hunter coupled enzyme counter-screen, fluorescence, no MgcRacGAP; series mostly up to 80 µM; inhibition: at the top concentration

Structure (SMILES)	inhibition	IC50
COCc1cc(C)nc(OCC(=O)N/N=C/c2ccc(O)cc2)c1C#N	–	79.7 µM (active)
COc1ccc(CN2CCN(Cc3ccco3)CC2)cc1OC	25.7% (inactive)	–
CCN(CC)S(=O)(=O)c1cccc(NC(=O)CNC2CCCCCC2)c1	23% (inactive)	–
CN(C)c1ccc(NC2=C([N+](=O)[O-])CS(=O)(=O)C2)cc1	–	51.3 µM (active)
COc1ccc(C2CC(c3ccc4ccccc4c3)=NN2C(=O)CNC2CCCCC2)cc1 (stereo not drawn)	8.63% (inactive)	–
COc1ccc(/C=N/Nc2nc(N3CCCC3)nc(N3CCCC3)n2)cc1O	–	71.1 µM (active)
CC(=O)Nc1ccc(NC(=O)C(C)OC(=O)COc2ccc(Nc3ccccc3)cc2)cc1 (stereo not drawn)	25% (inactive)	–
Cc1ccc(S(=O)(=O)/N=S(/c2ccccc2)C(C)C)cc1 (stereo not drawn)	6.9% (inactive)	–
Cc1ccc(Nc2n[nH]c(=S)s2)cc1F	–	50.3 µM (active)
C=CCNC(=O)CN1CCN(C(c2ccccc2)c2ccccc2)CC1	12.3% (inactive)	–
Cc1cc(O)ccc1N=Cc1c(C(F)(F)F)[nH][nH]c1=O	–	32.8 µM (active)
Cc1cccc(NC2=C(C#N)C(=O)NC3(CCCC3)S2)c1	0.64% (inactive)	–
O=c1[nH][nH]cc1C=Nc1ccc(Cl)cc1Cl	2.11% (inactive)	–
O=C(Cc1ccc(Cl)cc1)N/N=C/c1ccc(O)c(O)c1	–	19.4 µM (active)
COc1ccc2[nH]c3c(C)c4ccncc4c(C)c3c2c1	7.02% (inactive)	–
O=C(c1ccccc1F)N1CCN(Cc2ccccc2F)CC1	13.3% (inactive)	–
COc1ccc(S(=O)(=O)N2CCC(N3CCN(c4ccccc4OC)CC3)CC2)cc1	18.6% (inactive)	–
Nc1c(Cl)ncnc1N/N=C/c1ccc(O)cc1	–	15.1 µM (active)
Cc1ccc(NC(=O)CNCC(c2ccccc2)N(C)C)cc1F (stereo not drawn)	21.2% (inactive)	–
C=CCn1c(CNc2ccccc2)nnc1SCC(=O)N/N=C/c1ccc(O)cc1O	–	79.7 µM (active)
CC(=O)C1=C(O)C(=O)N(c2ccc(O)cc2)C1c1ccccc1[N+](=O)[O-] (stereo not drawn)	22.4% (inactive)	–
N=C(N)c1ccc(/C=C/c2ccc(C(=N)N)cc2O)cc1	11.6% (inactive)	–
CCn1c(C)nc2cc(C(=O)N/N=C/c3ccc(O)cc3)ccc21	–	81.6 µM (active)
N#CC1=C(S)N(c2ccccc2)C(c2cccs2)NC1=O (stereo not drawn)	4.12% (inactive)	–
COc1cccc(OC)c1C(=O)N1CCN(Cc2cccnc2)CC1	19.6% (inactive)	–
CC(C)(C)N(Cc1ccc2c(c1)OCO2)C(=O)/C=C\S(=O)c1ccccc1 (stereo not drawn)	1.78% (inactive)	–

Structure (SMILES)	inhibition	IC50
COc1ccc(N2CCN(C(c3cccs3)C(C)NC(=O)c3ccco3)CC2)cc1 (stereo not drawn)	28% (inactive)	–
O=c1c2ccccc2n2c(=S)[nH]nc2n1-c1ccccc1	–	20.6 µM (active)
O=[S@]1Oc2ccccc2-c2ccccc21	-2.21% (inactive)	–
O=C(CCN1CCCCCC1)Nc1ccc2c(c1)OCCO2	15.1% (inactive)	–
CC/C(=C\c1ccc(N(C)C)cc1)c1ccncc1	–	29.7 µM (active)
NSc1nc(N)c2nc(-c3ccccc3)c(-c3ccccc3)nc2n1	5.16% (inactive)	–
COC(=O)C1=C(O)/C(=C\c2ccc(O)c(OC)c2)N=C1C	–	20 µM (active)
Cn1cccc1CC(=O)N/N=C/C=C/c1ccco1	-26.5% (inactive)	–
CC(CCN1CCN(CCO)CC1)c1ccccc1 (stereo not drawn)	3.17% (inactive)	–
CCCc1nc2ccccc2c(=O)n1/N=C/c1ccc(O)c(O)c1	–	41.7 µM (active)
Oc1ccc(/C=N/NC2=NCCCCC2)c(O)c1	–	67.6 µM (active)
Oc1ccc(Cl)cc1C=Nc1ccc2c3c(cccc13)CC2	–	14.8 µM (active)
Nc1c(/C=C2/C=CC(=O)C(O)=C2)c(=O)nc2sc(CC(=O)N3CCOCC3)nn12	–	67.8 µM (active)
Cc1ccc(-n2sc3cc(F)ccc3c2=O)c(C)c1	13.5% (inactive)	–
COc1ccc(NC2CCCN(C(=O)CCN3CCCC3=O)C2)cc1OC (stereo not drawn)	28% (inactive)	–
Cc1ccc(C)c(S(=O)(=O)N2CCN(CC(=O)N3CCc4ccccc4C3)CC2)c1	24.3% (inactive)	–
C/C(=N\NC(=O)c1cccc(N/N=C(\C)c2cc(O)ccc2O)c1)c1cc(O)ccc1O	–	75.5 µM (active)
CCN(Cc1ccncc1)Cc1ccc(OC)cc1OC	7.38% (inactive)	–
Oc1ccc(/C=N/Nc2ncnc3nc[nH]c23)cc1	–	13.2 µM (active)
COc1cc2c(CCNC(C)=O)c[nH]c2cc1O	–	50.7 µM (active)
O=c1oc(-c2ccc(O)c(O)c2)cc2cc(O)cc(O)c12	–	23 µM (active)
COc1ccc(-n2c(SCC(=O)C(C)(C)C)nc3c(sc(=S)n3-c3ccccc3)c2=O)c(OC)c1	4.76% (inactive)	–
CCCCN(C)C(=O)C1CCN(Cc2cccc(OCc3ccccc3)c2)CC1	12.6% (inactive)	–
Cc1[nH]nc(-c2ccc(O)c(C)c2O)c1-c1cnn(-c2ccccc2)c1	–	70.7 µM (active)
Cc1ccc(-c2csc3n[nH]c(=S)n23)cc1	–	61.8 µM (active)
Oc1ccc(-c2csc(Nc3cccnc3)n2)cc1	–	15.8 µM (active)

Structure (SMILES)	inhibition	IC50
CC(C(=O)NCC(=O)Nc1ccc(F)c(F)c1F)N1CCN(c2ccc(O)cc2)CC1 (stereo not drawn)	–	54.3 µM (active)
COc1cccc(OC)c1C(=O)N1CCN(Cc2ccc3c(c2)OCO3)CC1	18% (inactive)	–
O=[N+]([O-])c1cc(Br)c(O)c(C=Nc2ccc(N3CCOCC3)cc2)c1	–	13.4 µM (active)
CC(=O)N1CCN(CC(O)COc2ccc(Br)cc2)CC1 (stereo not drawn)	15.8% (inactive)	–
COc1cc(/C=N/NC(=O)c2ccc(N3CCCC3=O)cc2)ccc1O	–	31.5 µM (active)
Nc1ccc(Cn2ccc3c4c(N)nc(N)nc4ccc32)cc1	3.98% (inactive)	–
O=C1CCCCC/C1=N/Nc1ccc(OCc2ccccc2)cc1	0% (inactive)	–
CC1(C)C2CCC(CN=C(N)CSS(=O)(=O)O)C1C2 (stereo not drawn)	4.39% (inactive)	–
COc1cc(/C=C2\SC(=S)N(Nc3ccccc3)C2=O)ccc1O	–	75.4 µM (active)
CCCC(=O)NC(=S)Nc1cccc2c(O)cccc12	–	46.4 µM (active)
COCc1cc(S(=O)c2ccc(Cl)cc2)nc(C)n1 (stereo not drawn)	1.89% (inactive)	–
CN=c1scc(C)n1/N=C/c1ccc(O)cc1	–	19.3 µM (active)
N#CC(C#N)=C1C=CC=CN1/C(=C\c1ccco1)C(=O)c1ccc(Cl)cc1	-0.35% (inactive)	–
CCOc1cccc2cc(C(=O)Oc3ccc(OC)cc3)c(=O)oc12	20.3% (inactive)	–
O=C(COC(=O)COc1ccc(Nc2ccccc2)cc1)NCc1ccco1	–	79.9 µM (active)
Cc1ccccc1CN1CCN(C(=O)c2cccc3ccccc23)CC1	8.55% (inactive)	–
COc1ccc(NC(=O)Cn2nnc(C(=O)NCc3cccs3)c2N)cc1Cl	2.52% (inactive)	–
CCOCCCNCC(=O)NCC1CCCCC1	19.1% (inactive)	–
Cc1cccc(NC(=O)CCC(=O)N/N=C/c2ccc(O)cc2O)c1	–	72.4 µM (active)
O=C(O)CCN1C(=O)/C(=C/c2ccc(-c3nc4ccccc4s3)o2)SC1=S	-0.68% (inactive)	–
COc1ccc(NC(=O)C(C)N2CCN(C)CC2)cc1 (stereo not drawn)	25% (inactive)	–
COc1ccc(N2CCN(C(=O)c3ccc(CS(=O)c4cccc(Cl)c4)o3)CC2)cc1 (stereo not drawn)	29% (inactive)	–
Cc1cnc(C(=O)Oc2ccc(-c3ccccc3)cc2)cn1	19.4% (inactive)	–
COc1cc(/C=C/C(=O)N[C@@H](Cc2c[nH]c3ccccc23)C(=O)O)ccc1O	–	83.7 µM (active)
Cc1cccc2sc(NNC(=O)c3cc(=O)c4ccccc4o3)nc12	–	64.9 µM (active)
COc1cc(CN2CCN(C(=O)CC(C)C)CC2)cc(OC)c1O	22.5% (inactive)	–

Structure (SMILES)	inhibition	IC50
Nc1ccc2nc(-c3ccc(Cl)cc3)[nH]c2c1	–	67.3 µM (active)
COc1cc(/C=N\NC(=O)CNC(=O)C2COc3ccccc3O2)ccc1O (stereo not drawn)	–	35.8 µM (active)
CC1CC(C)CN(C2CCN(Cc3cccnc3)CC2)C1 (stereo not drawn)	29.8% (inactive)	–
COc1ccc(N2CCN(C(=O)CCCn3c(=O)c4cccn4c4cccnc43)CC2)cc1	23.6% (inactive)	–
COc1ccc(C(=O)CCNc2ccc3c(c2)OCCO3)cc1	14.2% (inactive)	–
O=C(CNCc1ccco1)Nc1ccc(Oc2ccccc2)cc1	17.1% (inactive)	–
O=C(CN1CCOCC1)Nc1ccc2c(c1)OCCO2	14.5% (inactive)	–
COc1ccc(CNC(=O)CN(C)Cc2ccc(C(C)(C)C)cc2)cc1	24.6% (inactive)	–
Cn1c(N=Nc2ccc(N3CCOCC3)cc2)[n+](C)c2ccccc21	–	58.3 µM (active)
N#C/C(=C/c1ccc2c(c1)OCO2)C(=O)Nc1ccc(O)cc1	–	62.6 µM (active)
COc1cc(CNc2ccc(N3CCOCC3)cc2)cc(Br)c1OC	–	12.5 µM (active)
Oc1ccc(/C=N/Nc2nn3cnnc3c3ccccc23)cc1	–	23.3 µM (active)
Cc1cc(=O)[nH]c(N/N=C/c2ccc(O)c(O)c2)n1	–	20.9 µM (active)
COc1cc(-c2ncc3ccccn23)cc(OC)c1OC	23.4% (inactive)	–
CN(C)c1ccc(/C=N/O)cc1	–	23.9 µM (active)
COc1cc(/C=N/NC(=O)c2ccc(-n3cccc3)cc2)ccc1O	–	22.3 µM (active)
O=C(Oc1ccc(N(C(=O)c2ccncc2)S(=O)(=O)c2cccs2)cc1)c1ccncc1	7.67% (inactive)	–
COc1cc(/C=C/C(=O)OC(C)C(=O)Nc2c(C)n(C)n(-c3ccccc3)c2=O)ccc1O (stereo not drawn)	–	45.4 µM (active)
Cc1c(N=C2NC(=O)/C(=C/c3ccc(O)cc3)S2)c(=O)n(-c2ccccc2)n1C	–	72 µM (active)
COc1ccc(NCC(O)Cn2c(C)c(C)c3ccccc32)cc1 (stereo not drawn)	–	66.8 µM (active)
COc1cc(/C=C/C(=O)OCC(=O)Nc2ccc(S(=O)(=O)N3CCCC3)cc2)ccc1O	–	45.7 µM (active)
CCOc1cc(/C=C2\SC(N3CCCC(C)C3)=NC2=O)ccc1O (stereo not drawn)	–	33.4 µM (active)
c1ccc(-c2ccccc2OCCCCn2ccnc2)cc1	13.5% (inactive)	–
Cc1ccc(NC(=O)CCC(=O)N/N=C/c2ccc(O)cc2)cc1	–	51.5 µM (active)
Cn1cccc1/C=N/N1CCN(c2ccccc2)CC1	–	78.7 µM (active)
